Legend:
Assay in all cases: DAPPL (digital affinity profiling via proximity ligation, sequencing); 10 mM Tris-HCl pH 7.5, 50 mM NaCl, 1 mM DTT, 4% glycerol, room temperature, 30 min; GST-TFs on glutathione beads, 16-mer random dsDNA library, 0.1% formaldehyde crosslink after washing; high values mean tight binding
FEV = molecular target: T1, FEV (Homo sapiens, UniProt Q99581 1-238); conditions: protein: recombinant; tags: N-terminal GST; dsDNA, one strand shown
T1 sequence: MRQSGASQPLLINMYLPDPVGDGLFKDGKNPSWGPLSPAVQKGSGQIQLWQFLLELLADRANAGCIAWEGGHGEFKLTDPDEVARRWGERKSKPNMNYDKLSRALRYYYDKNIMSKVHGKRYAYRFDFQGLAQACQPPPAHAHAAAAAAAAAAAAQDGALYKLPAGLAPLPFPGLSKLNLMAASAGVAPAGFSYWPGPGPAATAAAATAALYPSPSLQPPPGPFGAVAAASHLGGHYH
Procedure, shortened: (§1)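 The binding signal reported is, for every hexamer, its read frequency for a factor over its read frequency for the tag-only sample. Reads came from pools of yeast-expressed, GST-fused human transcription factors on glutathione beads, barcoded with DNA and mixed with that sample, which were incubated with 200 nmole of a random double-stranded 16-mer DNA library in Tris/NaCl/DTT/glycerol buffer at room temperature for 30 min. After washing, the pools were crosslinked with 0.1% formaldehyde, proximity-ligated with BsaI/T4 ligase for 1 h at 37 °C, PCR-amplified and sequenced on an Illumina NextSeq500.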

ETV5 = ETV5 (Homo sapiens, UniProt P41161 1-510); conditions: protein: recombinant; tags: N-terminal GST; dsDNA, one strand shown
Procedure, shortened: as §1

HSF1 = HSF1 (Homo sapiens, UniProt Q00613 1-529); conditions: protein: recombinant; tags: N-terminal GST; chain copies: 3; dsDNA, one strand shown
Procedure, shortened: as §1

SPIC = molecular target: T2, SPIC (Homo sapiens, UniProt Q8N5J4 1-248); conditions: protein: recombinant; tags: N-terminal GST; dsDNA, one strand shown
T2 sequence: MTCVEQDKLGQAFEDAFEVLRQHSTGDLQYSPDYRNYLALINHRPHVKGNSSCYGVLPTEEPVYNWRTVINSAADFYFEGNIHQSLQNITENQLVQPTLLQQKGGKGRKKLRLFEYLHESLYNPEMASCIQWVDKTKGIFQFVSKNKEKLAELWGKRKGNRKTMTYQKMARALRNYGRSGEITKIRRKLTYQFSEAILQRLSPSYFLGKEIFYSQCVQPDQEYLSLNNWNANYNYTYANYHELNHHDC
Procedure, shortened: as §1

ELF4 = ELF4 (Homo sapiens, UniProt Q99607 1-663); conditions: protein: recombinant; tags: N-terminal GST; dsDNA, one strand shown
Procedure, shortened: as §1

ELK4 = molecular target: T3, ELK4 (Homo sapiens, UniProt P28324-2 1-405); conditions: protein: recombinant; tags: N-terminal GST; dsDNA, one strand shown
T3 sequence: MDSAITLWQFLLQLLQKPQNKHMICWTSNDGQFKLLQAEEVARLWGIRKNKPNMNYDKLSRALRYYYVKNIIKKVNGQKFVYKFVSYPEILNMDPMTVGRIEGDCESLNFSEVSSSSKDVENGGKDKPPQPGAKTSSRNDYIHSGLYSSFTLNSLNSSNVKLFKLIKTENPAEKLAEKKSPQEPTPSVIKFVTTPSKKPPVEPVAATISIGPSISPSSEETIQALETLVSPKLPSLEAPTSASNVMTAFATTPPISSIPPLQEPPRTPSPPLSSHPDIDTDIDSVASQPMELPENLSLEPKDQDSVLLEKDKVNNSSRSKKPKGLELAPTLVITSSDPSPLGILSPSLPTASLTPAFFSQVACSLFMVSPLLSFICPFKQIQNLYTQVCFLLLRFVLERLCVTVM
Procedure, shortened: as §1

ETV2 = molecular target: T4, ETV2 (Homo sapiens, UniProt O00321 1-342); conditions: protein: recombinant; tags: N-terminal GST; dsDNA, one strand shown
T4 sequence: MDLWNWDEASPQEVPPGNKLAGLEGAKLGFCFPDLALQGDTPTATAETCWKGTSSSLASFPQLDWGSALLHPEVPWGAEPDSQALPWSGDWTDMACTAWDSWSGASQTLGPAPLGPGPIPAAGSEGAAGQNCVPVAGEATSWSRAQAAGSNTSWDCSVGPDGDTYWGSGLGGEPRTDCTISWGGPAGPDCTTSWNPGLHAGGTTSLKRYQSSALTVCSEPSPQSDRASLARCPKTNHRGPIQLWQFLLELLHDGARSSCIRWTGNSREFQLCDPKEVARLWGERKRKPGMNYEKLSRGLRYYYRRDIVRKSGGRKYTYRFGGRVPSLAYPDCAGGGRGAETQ
Procedure, shortened: as §1

ELF3 = molecular target: T5, ELF3 (Homo sapiens, UniProt P78545 1-371); conditions: protein: recombinant; tags: N-terminal GST; dsDNA, one strand shown
T5 sequence: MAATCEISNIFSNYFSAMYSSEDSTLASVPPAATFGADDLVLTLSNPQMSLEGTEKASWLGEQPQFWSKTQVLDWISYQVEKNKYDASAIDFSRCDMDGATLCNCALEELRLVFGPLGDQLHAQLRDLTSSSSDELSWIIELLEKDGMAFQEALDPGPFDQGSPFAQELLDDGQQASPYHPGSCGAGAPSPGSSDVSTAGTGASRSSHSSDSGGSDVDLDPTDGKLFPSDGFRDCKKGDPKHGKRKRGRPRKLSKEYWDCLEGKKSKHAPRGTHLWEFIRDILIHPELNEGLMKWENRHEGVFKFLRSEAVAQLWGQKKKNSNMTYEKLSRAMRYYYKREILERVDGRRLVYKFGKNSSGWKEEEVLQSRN
Procedure, shortened: as §1

CRX = CRX (Homo sapiens, UniProt O43186 1-299); conditions: protein: recombinant; tags: N-terminal GST; dsDNA, one strand shown
Procedure, shortened: as §1

ETV1 = ETV1 (Homo sapiens, UniProt P50549 1-477); conditions: protein: recombinant; tags: N-terminal GST; dsDNA, one strand shown
Procedure, shortened: as §1

ERF = molecular target: T6, ERF (Homo sapiens, UniProt P50548 1-548); conditions: protein: recombinant; tags: N-terminal GST; dsDNA, one strand shown
T6 sequence: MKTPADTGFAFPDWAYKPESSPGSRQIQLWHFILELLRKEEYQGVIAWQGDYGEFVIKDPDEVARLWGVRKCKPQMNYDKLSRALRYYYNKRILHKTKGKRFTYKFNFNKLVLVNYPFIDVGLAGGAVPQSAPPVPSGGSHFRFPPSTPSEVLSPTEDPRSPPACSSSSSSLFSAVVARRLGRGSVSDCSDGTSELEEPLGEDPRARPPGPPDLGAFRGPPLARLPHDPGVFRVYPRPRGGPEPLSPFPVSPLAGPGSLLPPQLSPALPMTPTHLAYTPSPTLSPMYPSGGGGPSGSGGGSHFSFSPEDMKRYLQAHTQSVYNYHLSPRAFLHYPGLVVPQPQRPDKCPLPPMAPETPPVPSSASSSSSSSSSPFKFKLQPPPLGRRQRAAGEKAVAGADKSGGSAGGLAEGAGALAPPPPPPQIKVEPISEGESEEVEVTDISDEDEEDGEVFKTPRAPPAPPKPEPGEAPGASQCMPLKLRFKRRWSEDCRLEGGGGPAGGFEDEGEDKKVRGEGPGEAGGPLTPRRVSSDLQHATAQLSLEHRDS
Procedure, shortened: as §1

ETV3L = molecular target: T7, ETV3L (Homo sapiens, UniProt Q6ZN32 1-361); conditions: protein: recombinant; tags: N-terminal GST; dsDNA, one strand shown
T7 sequence: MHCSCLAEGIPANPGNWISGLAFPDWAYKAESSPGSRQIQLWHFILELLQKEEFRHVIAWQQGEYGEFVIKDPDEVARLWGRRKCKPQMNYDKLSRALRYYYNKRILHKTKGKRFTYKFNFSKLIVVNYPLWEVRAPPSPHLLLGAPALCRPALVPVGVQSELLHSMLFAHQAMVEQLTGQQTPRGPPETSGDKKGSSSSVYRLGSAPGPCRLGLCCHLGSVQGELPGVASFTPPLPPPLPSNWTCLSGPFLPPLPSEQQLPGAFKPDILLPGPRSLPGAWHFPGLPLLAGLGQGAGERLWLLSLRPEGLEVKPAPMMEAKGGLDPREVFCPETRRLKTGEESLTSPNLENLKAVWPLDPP
Procedure, shortened: as §1

ETS2 = molecular target: T8, ETS2 (Homo sapiens, UniProt P15036 1-469); conditions: protein: recombinant; tags: N-terminal GST; dsDNA, one strand shown
T8 sequence: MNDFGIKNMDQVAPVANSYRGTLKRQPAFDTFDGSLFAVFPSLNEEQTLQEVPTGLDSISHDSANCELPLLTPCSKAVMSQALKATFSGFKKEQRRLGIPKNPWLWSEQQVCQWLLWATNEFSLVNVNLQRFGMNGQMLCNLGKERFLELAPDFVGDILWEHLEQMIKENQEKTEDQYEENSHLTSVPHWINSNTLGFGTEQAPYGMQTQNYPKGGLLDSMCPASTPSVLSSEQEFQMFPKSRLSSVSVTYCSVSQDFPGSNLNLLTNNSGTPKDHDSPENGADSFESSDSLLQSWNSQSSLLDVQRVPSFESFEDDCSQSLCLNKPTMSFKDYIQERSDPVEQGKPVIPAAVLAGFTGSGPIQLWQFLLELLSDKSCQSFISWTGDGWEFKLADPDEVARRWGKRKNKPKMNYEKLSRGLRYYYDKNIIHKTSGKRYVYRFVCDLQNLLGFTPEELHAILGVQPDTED
Procedure, shortened: as §1

SPDEF = molecular target: T9, SPDEF (Homo sapiens, UniProt O95238 1-335); conditions: protein: recombinant; tags: N-terminal GST; dsDNA, one strand shown
T9 sequence: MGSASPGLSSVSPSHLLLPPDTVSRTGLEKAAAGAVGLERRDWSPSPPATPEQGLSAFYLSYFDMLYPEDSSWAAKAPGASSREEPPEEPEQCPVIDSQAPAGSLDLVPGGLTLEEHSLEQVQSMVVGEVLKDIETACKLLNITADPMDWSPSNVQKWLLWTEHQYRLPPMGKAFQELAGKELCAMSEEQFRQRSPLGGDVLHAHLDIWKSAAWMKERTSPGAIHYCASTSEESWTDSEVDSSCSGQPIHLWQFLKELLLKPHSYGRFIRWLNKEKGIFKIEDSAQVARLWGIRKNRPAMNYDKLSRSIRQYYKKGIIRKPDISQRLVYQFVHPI
Procedure, shortened: as §1

ETV7 = molecular target: T10, ETV7 (Homo sapiens, UniProt Q9Y603 1-341); conditions: protein: recombinant; tags: N-terminal GST; dsDNA, one strand shown
T10 sequence: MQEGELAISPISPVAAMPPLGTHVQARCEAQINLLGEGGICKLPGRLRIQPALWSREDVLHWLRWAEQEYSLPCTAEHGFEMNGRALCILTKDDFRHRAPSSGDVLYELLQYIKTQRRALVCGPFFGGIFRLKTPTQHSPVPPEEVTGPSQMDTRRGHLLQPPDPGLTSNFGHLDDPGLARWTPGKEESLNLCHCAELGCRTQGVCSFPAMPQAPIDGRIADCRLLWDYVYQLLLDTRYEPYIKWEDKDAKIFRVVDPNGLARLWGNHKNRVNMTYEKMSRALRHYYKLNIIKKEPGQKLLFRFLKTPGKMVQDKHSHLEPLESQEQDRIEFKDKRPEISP
Procedure, shortened: as §1

ELF5 = molecular target: T11, ELF5 (Homo sapiens, UniProt Q9UKW6-2 1-255); conditions: protein: recombinant; tags: N-terminal GST; dsDNA, one strand shown
T11 sequence: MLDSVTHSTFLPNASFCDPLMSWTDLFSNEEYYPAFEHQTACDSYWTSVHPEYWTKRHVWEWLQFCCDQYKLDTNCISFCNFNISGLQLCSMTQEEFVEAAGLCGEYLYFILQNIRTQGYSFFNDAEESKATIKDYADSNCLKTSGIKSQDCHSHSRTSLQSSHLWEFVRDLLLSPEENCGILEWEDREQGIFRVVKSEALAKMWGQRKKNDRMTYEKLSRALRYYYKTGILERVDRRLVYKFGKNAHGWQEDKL
Procedure, shortened: as §1

ETV3 = molecular target: T12, ETV3 (Homo sapiens, UniProt P41162-2 1-143); conditions: protein: recombinant; tags: N-terminal GST; dsDNA, one strand shown
T12 sequence: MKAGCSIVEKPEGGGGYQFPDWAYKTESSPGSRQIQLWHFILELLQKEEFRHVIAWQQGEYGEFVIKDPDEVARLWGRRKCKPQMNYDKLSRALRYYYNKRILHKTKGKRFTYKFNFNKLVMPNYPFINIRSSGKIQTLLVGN
Procedure, shortened: as §1

ETV6 = ETV6 (Homo sapiens, UniProt P41212 1-452); conditions: protein: recombinant; tags: N-terminal GST; dsDNA, one strand shown
Procedure, shortened: as §1

ETV6, sequence (P41212 whole entry): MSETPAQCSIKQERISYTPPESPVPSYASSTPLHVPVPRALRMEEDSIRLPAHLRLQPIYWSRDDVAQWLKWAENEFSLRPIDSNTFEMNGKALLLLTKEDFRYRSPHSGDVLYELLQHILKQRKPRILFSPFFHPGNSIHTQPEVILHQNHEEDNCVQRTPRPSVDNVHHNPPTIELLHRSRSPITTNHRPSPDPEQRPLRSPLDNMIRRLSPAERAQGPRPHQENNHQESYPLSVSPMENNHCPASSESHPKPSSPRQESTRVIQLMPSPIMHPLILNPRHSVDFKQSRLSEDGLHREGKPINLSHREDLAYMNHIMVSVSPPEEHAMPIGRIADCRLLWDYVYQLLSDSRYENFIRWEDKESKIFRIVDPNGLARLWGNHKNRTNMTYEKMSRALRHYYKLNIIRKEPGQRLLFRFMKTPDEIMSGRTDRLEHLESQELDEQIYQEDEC
ETV5, sequence (P41161 whole entry): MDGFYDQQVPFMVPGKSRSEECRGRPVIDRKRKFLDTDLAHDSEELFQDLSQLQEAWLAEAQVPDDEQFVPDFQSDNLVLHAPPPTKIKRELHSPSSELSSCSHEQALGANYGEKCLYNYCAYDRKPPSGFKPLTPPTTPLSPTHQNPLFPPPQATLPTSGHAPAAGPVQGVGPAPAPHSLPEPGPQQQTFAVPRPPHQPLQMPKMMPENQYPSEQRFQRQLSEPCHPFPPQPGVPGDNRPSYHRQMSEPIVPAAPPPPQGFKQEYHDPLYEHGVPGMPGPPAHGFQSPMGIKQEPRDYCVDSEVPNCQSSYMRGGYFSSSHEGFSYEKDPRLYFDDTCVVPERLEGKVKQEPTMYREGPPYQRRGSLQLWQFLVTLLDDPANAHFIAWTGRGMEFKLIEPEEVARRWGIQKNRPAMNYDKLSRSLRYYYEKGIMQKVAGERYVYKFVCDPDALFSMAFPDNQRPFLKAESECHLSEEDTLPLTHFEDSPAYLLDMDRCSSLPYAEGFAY
CRX, sequence (O43186 whole entry): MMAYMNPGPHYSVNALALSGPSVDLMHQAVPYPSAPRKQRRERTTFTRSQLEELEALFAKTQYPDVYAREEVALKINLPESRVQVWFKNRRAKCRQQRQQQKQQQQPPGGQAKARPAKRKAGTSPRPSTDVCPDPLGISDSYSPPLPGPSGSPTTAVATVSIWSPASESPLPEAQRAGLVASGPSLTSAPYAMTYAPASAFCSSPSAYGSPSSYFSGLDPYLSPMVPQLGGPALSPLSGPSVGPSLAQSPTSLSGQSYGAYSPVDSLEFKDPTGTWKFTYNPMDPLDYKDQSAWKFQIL
ETV1, sequence (P50549 whole entry): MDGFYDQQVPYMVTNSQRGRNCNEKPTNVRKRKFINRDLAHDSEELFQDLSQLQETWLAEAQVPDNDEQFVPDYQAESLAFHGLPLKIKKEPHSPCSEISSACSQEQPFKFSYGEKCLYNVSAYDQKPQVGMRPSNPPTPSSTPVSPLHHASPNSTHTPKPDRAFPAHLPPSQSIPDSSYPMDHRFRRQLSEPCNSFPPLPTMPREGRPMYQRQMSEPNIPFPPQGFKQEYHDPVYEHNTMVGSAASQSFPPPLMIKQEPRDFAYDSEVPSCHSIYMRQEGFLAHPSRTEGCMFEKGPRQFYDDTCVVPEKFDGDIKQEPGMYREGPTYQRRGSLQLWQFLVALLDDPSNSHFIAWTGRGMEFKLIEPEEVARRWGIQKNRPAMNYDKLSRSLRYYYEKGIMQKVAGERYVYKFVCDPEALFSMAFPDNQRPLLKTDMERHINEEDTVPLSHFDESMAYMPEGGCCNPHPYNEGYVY
HSF1, sequence (Q00613 whole entry): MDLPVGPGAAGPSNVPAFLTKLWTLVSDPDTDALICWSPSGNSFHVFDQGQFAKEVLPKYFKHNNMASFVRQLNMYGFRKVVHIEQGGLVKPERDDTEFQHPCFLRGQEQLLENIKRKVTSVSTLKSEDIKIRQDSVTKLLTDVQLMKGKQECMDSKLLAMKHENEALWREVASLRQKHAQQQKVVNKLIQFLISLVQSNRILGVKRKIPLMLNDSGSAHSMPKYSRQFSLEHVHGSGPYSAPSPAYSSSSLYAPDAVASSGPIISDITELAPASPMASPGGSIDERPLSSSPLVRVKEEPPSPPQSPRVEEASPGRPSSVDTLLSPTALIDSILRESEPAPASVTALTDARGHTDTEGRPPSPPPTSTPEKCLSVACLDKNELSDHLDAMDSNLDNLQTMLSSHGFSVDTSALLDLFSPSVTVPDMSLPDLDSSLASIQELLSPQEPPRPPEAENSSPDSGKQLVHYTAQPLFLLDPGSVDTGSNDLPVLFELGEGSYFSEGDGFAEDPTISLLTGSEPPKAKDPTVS
ELF4, sequence (Q99607 whole entry): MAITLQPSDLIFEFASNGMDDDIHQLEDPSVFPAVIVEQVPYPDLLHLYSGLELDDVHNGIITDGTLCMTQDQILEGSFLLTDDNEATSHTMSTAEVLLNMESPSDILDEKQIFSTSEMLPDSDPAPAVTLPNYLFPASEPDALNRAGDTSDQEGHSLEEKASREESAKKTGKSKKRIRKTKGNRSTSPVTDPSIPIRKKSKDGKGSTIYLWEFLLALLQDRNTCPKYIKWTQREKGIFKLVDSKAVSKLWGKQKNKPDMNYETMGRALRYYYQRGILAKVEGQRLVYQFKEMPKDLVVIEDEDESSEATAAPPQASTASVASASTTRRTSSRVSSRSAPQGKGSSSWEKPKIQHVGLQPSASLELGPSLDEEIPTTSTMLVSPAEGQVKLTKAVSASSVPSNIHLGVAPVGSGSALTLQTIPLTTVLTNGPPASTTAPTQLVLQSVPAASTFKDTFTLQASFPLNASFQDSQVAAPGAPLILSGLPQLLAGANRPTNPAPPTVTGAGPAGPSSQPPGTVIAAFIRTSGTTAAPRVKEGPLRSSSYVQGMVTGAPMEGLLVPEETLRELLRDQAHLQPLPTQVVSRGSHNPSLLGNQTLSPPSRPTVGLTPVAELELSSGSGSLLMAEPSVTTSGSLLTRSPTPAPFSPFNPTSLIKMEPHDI

CATTTG
binding signal (FEV): 1.21 fold enrichment (6-mer frequency, TF over GST control)
binding signal (ETV5): 1.24 fold enrichment (6-mer frequency, TF over GST control)
binding signal (HSF1): 1.13 fold enrichment (6-mer frequency, TF over GST control)
binding signal (SPIC): 1.15 fold enrichment (6-mer frequency, TF over GST control)
binding signal (ELF4): 1.26 fold enrichment (6-mer frequency, TF over GST control)
binding signal (ELK4): 1.26 fold enrichment (6-mer frequency, TF over GST control)
binding signal (ETV2): 1.29 fold enrichment (6-mer frequency, TF over GST control)
binding signal (ELF3): 1.49 fold enrichment (6-mer frequency, TF over GST control)
binding signal (CRX): 1.07 fold enrichment (6-mer frequency, TF over GST control)
binding signal (ETV1): 1.32 fold enrichment (6-mer frequency, TF over GST control)
binding signal (ERF): 1.4 fold enrichment (6-mer frequency, TF over GST control)
binding signal (ETV3L): 1.25 fold enrichment (6-mer frequency, TF over GST control)
binding signal (ETS2): 1.31 fold enrichment (6-mer frequency, TF over GST control)
binding signal (SPDEF): 1.25 fold enrichment (6-mer frequency, TF over GST control)
binding signal (ETV7): 1.3 fold enrichment (6-mer frequency, TF over GST control)
binding signal (ELF5): 1.18 fold enrichment (6-mer frequency, TF over GST control)
binding signal (ETV3): 1.25 fold enrichment (6-mer frequency, TF over GST control)
binding signal (ETV6): 1.21 fold enrichment (6-mer frequency, TF over GST control)

From publication PMC7862700, “An all-to-all approach to the identification of sequence-specific readers for epigenetic DNA modifications on cytosine”
